Measurements reported in PubChem BioAssay AID1159580 (chemical genetic matrix, 2015).
Where “and” joins values, the source holds several entries; their conditions need not be identical. Equal values may be shown once. Among all 5,500 compounds or so, about 2,000 (36%) were called active. About 18% were inconclusive and are not listed. Cut-off read from the data, not from the text of the source: active = normalized growth mostly below about 0.91 (no sharp cut-off); inconclusive = no clear call, values can overlap the other calls; inactive = mostly above about 0.92. The list shows a part of the results.

Test: chemical genetic growth profiling, strain panel (AID 1159580);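 note: tested at 20 µM; growth read once vehicle control cultures reached saturation at 30 °C; 1 = growth at the plate median or of vehicle wells; lower values mean less growth of the strain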
Settings: S. cerevisiae deletion strains, growth OD

Measured: normalized growth

CCCC(C(=O)OCCN(CC)CC)(c1ccccc1)c1ccccc1
inactive: locus YAL013W, strain DEP1, active compounds read low 0.991 | locus YAL021C, strain ccr4, active compounds read low 0.981 | locus YAL026C, strain drs2, active compounds read low 1.01 | locus YAL030W, strain snc1, active compounds read low 0.985 | locus YAL040C, strain CLN3, active compounds read low 1.03 | locus YBR009C, strain hhf1, active compounds read low 1 | locus YBR021W, strain FUR4, active compounds read low 0.92 | locus YBR023C, strain chs3, active compounds read low 1 | locus YBR171W, strain sec66, active compounds read low 0.998 | locus YBR229C, strain ROT2, active compounds read low 1.01 | locus YBR231C, strain swc5, active compounds read low 0.992 | locus YBR279W, strain paf1, active compounds read low 0.995 | locus YCL011C, strain gbp2, active compounds read low 1.01 | locus YCL016C, strain dcc1, active compounds read low 0.995 | locus YCL029C, strain bik1, active compounds read low 1 | locus YCL061C, strain MRC1 (second series), active compounds read low 0.993 | locus YCL069W, strain vba3, active compounds read low 1.01 | locus YCR088W, strain abp1, active compounds read low 1 | locus YDL005C, strain med2, active compounds read low 1 | locus YDL035C, strain GPR1, active compounds read low 0.99 | locus YDL040C, strain nat1, active compounds read low 1.01 | locus YDL074C, strain BRE1, active compounds read low 0.997 | locus YDL101C, strain DUN1, active compounds read low 1 | locus YDL134C, strain PPH21, active compounds read low 0.979 | locus YDL185W, strain tfp1, active compounds read low 0.994 | locus YDL192W, strain arf1, active compounds read low 0.994 | locus YDR001C, strain nth1, active compounds read low 1.01 | locus YDR069C, strain doa4, active compounds read low 0.99 | locus YDR101C, strain arx1, active compounds read low 0.986 | locus YDR150W, strain NUM1, active compounds read low 1 | locus YDR159W, strain sac3, active compounds read low 1 | locus YDR162C, strain NBP2, active compounds read low 0.997 | locus YDR195W, strain ref2 0.909 | locus YDR297W, strain sur2, active compounds read low 1 | locus YDR318W, strain mcm21, active compounds read low 0.993 | locus YDR334W, strain swr1, active compounds read low 1.03 | locus YDR335W, strain msn5, active compounds read low 1 | locus YDR363W, strain ESC2, active compounds read low 1 | locus YDR388W, active compounds read low 0.982 | locus YDR392W, strain spt3, active compounds read low 0.962 | locus YDR502C, strain sam2, active compounds read low 0.995 | locus YEL003W, strain gim4, active compounds read low 0.999 | locus YEL037C, strain rad23, active compounds read low 1 | locus YEL061C, strain CIN8 (second series), active compounds read low 1.01 | locus YEL061C, strain CIN8, active compounds read low 1 | locus YER002W, strain NOP16, active compounds read low 1.02 | locus YER015W, strain faa2, active compounds read low 1.01 | locus YER016W, strain bim1, active compounds read low 0.987 | locus YER110C, active compounds read low 0.999 | locus YER111C, strain swi4, active compounds read low 1 | locus YER155C, strain BEM2 (second series), active compounds read low 0.946 | locus YER155C, strain BEM2, active compounds read low 1.01 | locus YER167W, strain BCK2, active compounds read low 0.994 | locus YFR010W, strain ubp6, active compounds read low 0.994 | locus YGL078C, strain dbp3, active compounds read low 1.01 | locus YGL086W, strain mad1, active compounds read low 0.988 | locus YGL167C, strain pmr1, active compounds read low 0.999 | locus YGL173C, strain kem1, active compounds read low 0.99 | locus YGL227W, strain vid30, active compounds read low 1.01 | locus YGL240W, strain doc1, active compounds read low 0.99 | locus YGL248W, strain PDE1, active compounds read low 1.02 | locus YGL253W, strain hxk2, active compounds read low 1.01 | locus YGR078C, strain PAC10, active compounds read low 0.992 | locus YGR135W, strain pre9, active compounds read low 0.958 | locus YGR229C, strain SMI1, active compounds read low 0.976 | locus YGR252W, strain gcn5, active compounds read low 0.877 | locus YHR013C, strain ard1, active compounds read low 0.975 | locus YHR027C, strain rpn1, active compounds read low 1 | locus YHR030C, strain SLT2, active compounds read low 1 and 0.999 | locus YHR079C, strain IRE1 (second series), active compounds read low 1.01 | locus YHR079C, strain IRE1, active compounds read low 0.987 | locus YHR094C, strain hxt1, active compounds read low 0.987 | locus YHR129C, strain ARP1, active compounds read low 1.01 | locus YHR142W, strain chs7, active compounds read low 1 | locus YHR200W, strain rpn10, active compounds read low 0.993 | locus YIL066C, strain RNR3, active compounds read low 0.987 | locus YIL073C, strain SPO22, active compounds read low 1.01 | locus YIL125W, strain kgd1, active compounds read low 0.996 | locus YIR030C, strain dcg1, active compounds read low 0.989 | locus YJL092W, strain hpr5, active compounds read low 1 | locus YJL095W, strain BCK1 (second series), active compounds read low 0.994 | locus YJL095W, strain BCK1, active compounds read low 0.996 and 0.988 | locus YJL115W, strain asf1, active compounds read low 0.979 | locus YJL129C, strain trk1, active compounds read low 1.01 | locus YJL134W, strain LCB3, active compounds read low 1.01 | locus YJL154C, strain vps35, active compounds read low 1.01 | locus YJL164C, strain tpk1, active compounds read low 1 | locus YJL166W, strain qcr8, active compounds read low 0.997 | locus YJL168C, strain set2, active compounds read low 0.992 | locus YJL187C, strain SWE1 (second series), active compounds read low 1.01 | locus YJL187C, strain SWE1, active compounds read low 0.993 | locus YJR043C, strain POL32, active compounds read low 1 | locus YJR066W, strain TOR1, active compounds read low 0.954
active: locus YDR137W, strain rgp1, active compounds read low 1.18 [resistant]
